The results in this text go back to PubChem BioAssay (Tox21).

Each structure is given as a SMILES string. Records with an inconclusive call do not appear. Calls of active or inactive are those of the source. Calls come from the whole dose curve; as a rule, active = well fitted cell-killing curve with a large enough effect in the repeat runs; inconclusive = weak or mixed curves; inactive = flat fitted curve, though single readings scatter.

This assay is described as follows: qHTS RealTime-Glo MT Cell Viability Assay in HepG2 cells - 32 hour (AID 1224877). Note: nearly all actives have a fitted effect of over 55% in size. Conditions: RealTime-Glo luminescence; series mostly up to 76.8 µM. The source says: U.S. Tox21 Program National Center for Advancing Translational Sciences [NCATS] NIH Chemical Genomics Center [NCGC] U.S. Environmental Protection Agency [EPA] National Institutes of Environmental Health Sciences [NIEHS] National Toxicology Program [NTP] U.S. Food and Drug Administration [FDA] Tox21 Assay Overview: Measure of cell viability is critical in the cell-base assay. Analysis of cell viability is necessary for the characterization of cell responses to cytotoxic drugs and environmental stress. A RealTime-Glo MT Cell Viability Assay to monitor cell viability in real time of continues cell culture during 40 hours of compound treatment was used to screen Tox21 10K library compounds in HepG2 cells. The RealTime-Glo MT Cell Viability Assay is a nonlytic, homogeneous, bioluminescent method to measure cell viability in real time using a simple, plate-based method. The assay involves adding NanoLuc luciferase and a cell-permeant prosubstrate to cells in culture. Viable cells reduce the proprietary prosubstrate to generate a substrate for NanoLuc luciferase. This substrate diffuses from cells into the surrounding culture medium, where it is rapidly used by the NanoLuc Enzyme to produce a luminescent signal. The signal correlates with the number of viable cells, making the assay well suited for cytotoxicity studies.
Tox21 Assay Protocol Summary: The mixture of HepG2 cell suspension and reagents were dispensed at 600cells/6 ul/well in 1536-well tissue culture treated black solid bottom plates using a Multidrop dispenser. After the assay plates were incubated at a 37 C/5% CO2 incubator for 5 hours, 23 nL of compounds dissolved in DMSO, positive and negative controls was transferred to the assay plate by a pintool work station. The plates were incubated at 37 C for 40 hours. The luminescence intensity were measured at 0h, 8h, 16h, 24h, 32h and 40h time points using ViewLux plate reader during compound treatment.
For orientation: In qHTS, concentration-response curves come from the screen itself.
For `O=S(=O)(O)c1ccc(Cl)cc1`, the compound was called inactive.
Turning to `CCCOc1ccc(C(=O)OCCN(CC)CC)cc1N`, the result was inactive.
The entry for `CC(C)=CCC/C(C)=C\C#N` is “inactive”; for `COc1ccc2cc(CCC(C)=O)ccc2c1` it is “inactive”; for `CN(C)CCC[C@@]1(c2ccc(F)cc2)OCc2cc(C#N)ccc21` it is “inactive”.
As for `CC(C)(C)NCC(O)COc1cccc2c1CCC(=O)N2` (stereo not given), the entry is “inactive”; as for `C=C(C)C(=O)OCCOC1CC2CC1C1C=CCC21` (stereo not given), “inactive”; as for `CCCCCCC(=O)c1ccccc1`, “inactive”.
The entry for `C[C@H]1COc2c(C3(N)CC3)c(F)cc3c(=O)c(C(=O)O)cn1c23` is “inactive”; for `CCCCCCCCOCCC#N` it is “inactive”.
In the case of `CCO/C=C1\N=C(c2ccccc2)OC1=O`, the result was inactive.
As to `CC1(C)CC(N)CC(C)(C)N1`, the outcome was inactive.
As for `CCN1CCN(C(=O)N[C@@H](C(=O)N[C@@H]2C(=O)N3[C@@H]2SC(C)(C)[C@H]3C(=O)O)c2ccccc2)C(=O)C1=O`, the entry is “inactive”; as for `CC(CC(=O)Cl)CC(C)(C)C` (stereo not given), “inactive”; as for `O=C(O)Cc1c(Cl)ccc(Cl)c1Cl`, “inactive”.
The entry for `CC(=O)c1ccc2ccc3ccccc3c2c1` is “inactive”.
Take `NNC(=O)OCc1ccccc1`: the result was inactive.
The entry for `N#CC1(N)CCCCC1` is “inactive”; for `CC(C)OCCO` it is “inactive”.
As for `CCCc1ccc(O)c(OC)c1`, the entry is “inactive”; as for `CC(=O)OC1CCC(C(C)(C)C)CC1` (stereo not given), “inactive”; as for `CC(O)C(CO)C(C)O` (stereo not given), “inactive”.
The entry for `CC(C)(O)CCCC1=CCC(C=O)CC1` (stereo not given) is “inactive”.
`CC[C@@]1(c2ccccc2)NC(=O)N(C)C1=O`: the outcome was inactive.
As to `CCOc1ccccc1OCCN[C@H](C)Cc1ccc(OC)c(S(N)(=O)=O)c1`, the compound was called inactive.
For `CCCCc1ccc(Cl)cc1`, the compound was classed as inactive.
The entry for `CC(C)(O)c1ccc(C(C)(C)O)cc1` is “inactive”; for `O=C(O)Cc1ccccc1Oc1ccc(Cl)cc1Cl` it is “inactive”; for `O=Cc1ccccc1S(=O)(=O)O` it is “inactive”.
The entry for `CCOC(=O)c1ccc(N(C)C)cc1` is “inactive”.
Turning to `C/C=C(\C)C(=O)OC/C=C(\C)CCC=C(C)C`, the outcome was inactive.
As for `CC(=O)c1ccc(O)c(C(N)=O)c1`, the entry is “inactive”; as for `CCOCCOCCOC(C)=O`, “inactive”.
The entry for `O=C(CCBr)N1CCN(C(=O)CCBr)CC1` is “inactive”.
As for `COC(=O)c1c(C)cc(O)c(C)c1O`, the entry is “inactive”.
Regarding `COC(C)(C)CC(C)=O`, the compound was called inactive.
As for `C=COCCCCO`, the entry is “inactive”; as for `CC12CCCC=C1C(=O)OC2=O` (stereo not given), “inactive”; as for `CCCCCCCOC(C)=O`, “inactive”.
The entry for `Cc1ccc(N)nc1` is “inactive”.
